Results from the supplement of paper PMC6411743.
± gives the standard deviation of the averaged measurements. The full data set covers some 6,200 targets. This sample favours those with the largest changes.

Compound: Nc1ncnc2c1ncn2[C@@H]1O[C@H](COP(=O)(O)OP(=O)(O)NP(=O)(O)O)[C@@H](O)[C@H]1O [adenylyl imidodiphosphate]
Assay: NP40-soluble protein abundance relative to vehicle (solubility fold change) (ratio); higher = more soluble protein in presence of AMP-PNP
Summary of the method: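 Each value is a fold change relative to the detergent-processed vehicle, calculated per replicate from vsn-normalised intensities. Jurkat crude lysate received eight concentrations (0.1 to 10 mM) for 10 min at room temperature and 3 min at 37 °C, then was solubilised in 0.8% NP40 with benzonase (60 min, 4 °C). The ultracentrifuged supernatant was TMT-labelled and run by LC-MS/MS in three independent experiments.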

UniProt Q99615, sequence (Q99615 whole entry): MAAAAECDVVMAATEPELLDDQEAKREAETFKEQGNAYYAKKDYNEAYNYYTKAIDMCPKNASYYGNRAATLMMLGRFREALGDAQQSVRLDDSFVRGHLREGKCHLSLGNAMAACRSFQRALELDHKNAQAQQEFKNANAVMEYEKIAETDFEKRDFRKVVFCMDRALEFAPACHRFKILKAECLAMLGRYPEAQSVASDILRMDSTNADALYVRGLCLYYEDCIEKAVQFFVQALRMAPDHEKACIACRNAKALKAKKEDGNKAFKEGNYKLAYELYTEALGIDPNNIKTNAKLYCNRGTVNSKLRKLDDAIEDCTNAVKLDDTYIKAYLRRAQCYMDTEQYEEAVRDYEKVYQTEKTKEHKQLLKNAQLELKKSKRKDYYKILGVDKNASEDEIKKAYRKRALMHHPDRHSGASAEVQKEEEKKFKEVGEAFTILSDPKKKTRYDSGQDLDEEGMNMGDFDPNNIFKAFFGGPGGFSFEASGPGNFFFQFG
UniProt Q9HA47, sequence (Q9HA47 whole entry): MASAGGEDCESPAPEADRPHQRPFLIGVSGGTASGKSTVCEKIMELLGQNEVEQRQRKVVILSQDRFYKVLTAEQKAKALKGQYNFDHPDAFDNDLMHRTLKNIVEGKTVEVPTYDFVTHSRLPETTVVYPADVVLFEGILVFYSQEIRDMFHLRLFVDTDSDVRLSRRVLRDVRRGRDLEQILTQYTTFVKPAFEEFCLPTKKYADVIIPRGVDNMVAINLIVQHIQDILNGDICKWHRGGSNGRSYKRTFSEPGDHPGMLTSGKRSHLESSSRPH
UniProt Q96MX3, sequence (Q96MX3 whole entry): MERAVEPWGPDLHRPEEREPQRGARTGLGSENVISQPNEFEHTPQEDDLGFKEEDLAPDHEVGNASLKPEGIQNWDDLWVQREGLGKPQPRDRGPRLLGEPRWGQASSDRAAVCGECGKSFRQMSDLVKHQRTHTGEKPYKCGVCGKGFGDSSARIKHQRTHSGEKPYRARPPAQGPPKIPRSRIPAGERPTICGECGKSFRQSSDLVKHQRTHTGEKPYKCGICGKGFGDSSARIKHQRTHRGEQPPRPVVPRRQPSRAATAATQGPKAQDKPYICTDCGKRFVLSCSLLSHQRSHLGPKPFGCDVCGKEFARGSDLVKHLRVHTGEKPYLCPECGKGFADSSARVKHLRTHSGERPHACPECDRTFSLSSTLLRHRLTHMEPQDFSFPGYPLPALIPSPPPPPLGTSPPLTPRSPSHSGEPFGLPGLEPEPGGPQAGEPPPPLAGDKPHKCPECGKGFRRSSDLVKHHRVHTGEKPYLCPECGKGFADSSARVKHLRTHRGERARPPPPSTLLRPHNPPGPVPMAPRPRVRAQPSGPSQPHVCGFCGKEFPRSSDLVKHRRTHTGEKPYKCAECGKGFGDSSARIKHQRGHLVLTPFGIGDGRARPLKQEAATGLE
UniProt Q9NP97, sequence (Q9NP97 whole entry): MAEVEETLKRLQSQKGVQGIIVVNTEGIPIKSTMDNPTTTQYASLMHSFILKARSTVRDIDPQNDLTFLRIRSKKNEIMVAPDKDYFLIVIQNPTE
UniProt Q9BQ67, sequence (Q9BQ67 whole entry): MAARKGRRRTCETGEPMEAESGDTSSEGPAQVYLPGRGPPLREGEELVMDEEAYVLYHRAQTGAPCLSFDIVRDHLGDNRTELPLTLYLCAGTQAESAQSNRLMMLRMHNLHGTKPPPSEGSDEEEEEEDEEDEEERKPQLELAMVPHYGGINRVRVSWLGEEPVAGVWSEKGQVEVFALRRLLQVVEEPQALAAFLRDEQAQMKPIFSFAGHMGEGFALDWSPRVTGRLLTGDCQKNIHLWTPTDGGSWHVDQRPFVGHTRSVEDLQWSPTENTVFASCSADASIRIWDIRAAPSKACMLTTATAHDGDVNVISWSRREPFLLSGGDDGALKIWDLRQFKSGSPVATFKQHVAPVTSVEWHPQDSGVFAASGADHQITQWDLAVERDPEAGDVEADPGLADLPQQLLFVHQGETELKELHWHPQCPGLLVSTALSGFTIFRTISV
UniProt Q9ULW0, sequence (Q9ULW0 whole entry): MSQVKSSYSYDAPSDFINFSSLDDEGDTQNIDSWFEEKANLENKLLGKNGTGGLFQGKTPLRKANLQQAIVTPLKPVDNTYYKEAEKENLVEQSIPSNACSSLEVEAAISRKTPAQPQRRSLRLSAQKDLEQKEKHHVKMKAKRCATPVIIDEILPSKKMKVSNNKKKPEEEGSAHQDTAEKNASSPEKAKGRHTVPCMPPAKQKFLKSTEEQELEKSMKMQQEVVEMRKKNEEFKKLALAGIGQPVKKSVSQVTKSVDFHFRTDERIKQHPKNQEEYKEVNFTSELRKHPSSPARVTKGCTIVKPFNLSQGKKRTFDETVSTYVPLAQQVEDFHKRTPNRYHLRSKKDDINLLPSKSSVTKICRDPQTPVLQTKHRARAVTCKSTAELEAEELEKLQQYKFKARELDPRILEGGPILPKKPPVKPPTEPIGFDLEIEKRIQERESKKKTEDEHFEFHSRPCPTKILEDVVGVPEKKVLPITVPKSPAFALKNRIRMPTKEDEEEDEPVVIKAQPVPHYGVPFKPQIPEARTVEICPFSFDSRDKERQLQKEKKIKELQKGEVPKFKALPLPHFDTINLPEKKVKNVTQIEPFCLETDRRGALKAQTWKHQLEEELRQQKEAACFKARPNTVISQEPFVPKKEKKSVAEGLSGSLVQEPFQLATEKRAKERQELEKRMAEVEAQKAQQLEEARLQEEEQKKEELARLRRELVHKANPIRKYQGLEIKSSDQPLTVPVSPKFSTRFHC
UniProt Q9HCE1, sequence (Q9HCE1 whole entry): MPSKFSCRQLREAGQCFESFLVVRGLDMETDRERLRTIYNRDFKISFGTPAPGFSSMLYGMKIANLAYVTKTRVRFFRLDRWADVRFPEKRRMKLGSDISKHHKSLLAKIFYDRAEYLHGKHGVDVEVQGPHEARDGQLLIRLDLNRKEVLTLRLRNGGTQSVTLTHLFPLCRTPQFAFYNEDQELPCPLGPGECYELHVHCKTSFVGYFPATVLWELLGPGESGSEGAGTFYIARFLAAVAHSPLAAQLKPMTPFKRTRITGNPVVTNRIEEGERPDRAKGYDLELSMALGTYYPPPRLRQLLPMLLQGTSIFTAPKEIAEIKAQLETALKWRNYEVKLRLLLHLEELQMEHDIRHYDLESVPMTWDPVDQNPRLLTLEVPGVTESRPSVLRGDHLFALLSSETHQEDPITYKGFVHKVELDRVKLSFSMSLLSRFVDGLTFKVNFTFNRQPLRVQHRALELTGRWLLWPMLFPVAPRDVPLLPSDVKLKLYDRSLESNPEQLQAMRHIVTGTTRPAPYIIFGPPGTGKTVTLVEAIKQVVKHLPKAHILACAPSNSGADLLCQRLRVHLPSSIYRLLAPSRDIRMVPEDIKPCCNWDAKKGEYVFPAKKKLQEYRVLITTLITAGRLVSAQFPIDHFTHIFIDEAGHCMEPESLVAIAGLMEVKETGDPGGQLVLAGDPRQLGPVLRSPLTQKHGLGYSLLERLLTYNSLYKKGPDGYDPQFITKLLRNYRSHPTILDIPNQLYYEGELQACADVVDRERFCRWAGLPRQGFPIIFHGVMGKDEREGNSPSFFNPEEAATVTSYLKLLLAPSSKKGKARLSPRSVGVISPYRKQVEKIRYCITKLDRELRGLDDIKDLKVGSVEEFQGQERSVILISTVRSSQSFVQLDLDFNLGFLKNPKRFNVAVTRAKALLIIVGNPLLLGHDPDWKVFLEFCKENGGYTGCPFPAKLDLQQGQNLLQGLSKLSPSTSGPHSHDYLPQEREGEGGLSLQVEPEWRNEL
UniProt Q9NZ63, sequence (Q9NZ63 whole entry): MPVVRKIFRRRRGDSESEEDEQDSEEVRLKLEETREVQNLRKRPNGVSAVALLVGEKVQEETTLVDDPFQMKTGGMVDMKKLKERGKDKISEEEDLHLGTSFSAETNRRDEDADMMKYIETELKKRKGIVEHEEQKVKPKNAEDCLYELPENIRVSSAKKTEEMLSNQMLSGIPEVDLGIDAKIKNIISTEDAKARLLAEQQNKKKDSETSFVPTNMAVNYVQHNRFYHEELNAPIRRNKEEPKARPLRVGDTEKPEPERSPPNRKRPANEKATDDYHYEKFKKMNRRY
UniProt Q9HAB8, sequence (Q9HAB8 whole entry): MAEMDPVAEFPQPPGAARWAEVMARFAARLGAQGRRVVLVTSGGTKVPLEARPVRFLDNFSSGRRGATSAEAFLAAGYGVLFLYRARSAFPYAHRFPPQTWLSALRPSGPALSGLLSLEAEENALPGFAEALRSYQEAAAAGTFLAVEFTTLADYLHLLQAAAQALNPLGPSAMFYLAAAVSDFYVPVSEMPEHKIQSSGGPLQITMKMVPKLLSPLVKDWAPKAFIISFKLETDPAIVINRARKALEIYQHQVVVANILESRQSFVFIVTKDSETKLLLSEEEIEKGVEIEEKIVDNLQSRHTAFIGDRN
UniProt Q9BSL1, sequence (Q9BSL1 whole entry): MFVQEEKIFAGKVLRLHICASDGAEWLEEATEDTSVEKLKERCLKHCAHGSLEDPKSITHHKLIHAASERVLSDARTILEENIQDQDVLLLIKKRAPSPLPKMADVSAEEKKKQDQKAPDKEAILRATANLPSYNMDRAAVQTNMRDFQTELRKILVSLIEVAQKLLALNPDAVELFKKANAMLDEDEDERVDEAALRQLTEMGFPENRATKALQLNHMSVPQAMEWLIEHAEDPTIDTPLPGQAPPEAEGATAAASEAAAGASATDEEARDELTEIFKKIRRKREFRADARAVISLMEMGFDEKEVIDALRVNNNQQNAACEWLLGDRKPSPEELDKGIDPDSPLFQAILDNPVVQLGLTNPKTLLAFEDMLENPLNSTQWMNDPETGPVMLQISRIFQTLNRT
UniProt Q96NT0, sequence (Q96NT0 whole entry): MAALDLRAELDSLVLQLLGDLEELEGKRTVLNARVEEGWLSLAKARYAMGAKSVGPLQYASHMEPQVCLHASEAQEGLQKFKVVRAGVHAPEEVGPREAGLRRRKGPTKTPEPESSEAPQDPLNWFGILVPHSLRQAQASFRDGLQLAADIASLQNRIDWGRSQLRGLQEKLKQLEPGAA

Target	NP40-soluble protein abundance (concentration: 1mM)	NP40-soluble protein abundance (concentration: 2mM)	NP40-soluble protein abundance (concentration: 4mM)	NP40-soluble protein abundance (concentration: 6mM)	NP40-soluble protein abundance (concentration: 8mM)	NP40-soluble protein abundance (concentration: 10mM)
ASF1A (UniProt Q9Y294)	0.958 ± 0.077	0.863 ± 0.091	0.904 ± 0.068	0.921 ± 0.037	0.946 ± 0.032	0.844 ± 0.11
C9orf78 (UniProt Q9NZ63)	0.999 ± 0.047	1.03 ± 0.038	0.982 ± 0.055	0.971 ± 0.036	0.966 ± 0.034	0.939 ± 0.078
UniProt Q9NQ29|Q9NQ29-3|Q9NQ29-2	1.02 ± 0.04	1.13 ± 0.12	1.11 ± 0.055	1.15 ± 0.027	1.15 ± 0.091	1.35 ± 0.098
BCS1L (UniProt Q9Y276)	0.966 ± 0.021	0.874 ± 0.11	0.996 ± 0.024	0.955 ± 0.035	0.982 ± 0.024	0.937 ± 0.035
UniProt Q9Y2S0|Q9Y2S0-2|A0A0R4J2F3	1.03 ± 0.024	1.06 ± 0.053	1.08 ± 0.062	1.02 ± 0.018	1.03 ± 0.041	1.07 ± 0.036
UniProt Q96RG2|Q96RG2-2	0.9919 ± 0.0087	0.997 ± 0.048	1.02 ± 0.011	0.982 ± 0.021	1 ± 0.026	0.996 ± 0.024
UBAC1 (UniProt Q9BSL1)	0.965 ± 0.0098	1.01 ± 0.011	0.998 ± 0.028	0.955 ± 0.015	0.932 ± 0.036	0.933 ± 0.034
UniProt Q96T23|Q96T23-2	1.07 ± 0.026	1.21 ± 0.11	1.32 ± 0.061	1.53 ± 0.18	1.67 ± 0.21	1.93 ± 0.25
GRWD1 (UniProt Q9BQ67)	1.09 ± 0.064	1.01 ± 0.089	1.11 ± 0.068	1.05 ± 0.043	1.11 ± 0.073	1.04 ± 0.045
MOV10 (UniProt Q9HCE1)	0.952 ± 0.027	0.867 ± 0.15	0.932 ± 0.09	0.938 ± 0.032	0.944 ± 0.08	0.889 ± 0.12
UniProt Q9Y462|Q9Y462-3	1 ± 0.032	1.02 ± 0.037	1.012 ± 0.0034	1.01 ± 0.036	1.024 ± 0.0028	1.02 ± 0.013
UniProt Q9Y639|Q9Y639-1	1.01 ± 0.056	1.05 ± 0.055	1.01 ± 0.056	0.986 ± 0.028	0.984 ± 0.055	0.961 ± 0.025
THOC3 (UniProt Q96J01)	1.07 ± 0.069	1.1 ± 0.075	1.17 ± 0.15	1.24 ± 0.16	1.3 ± 0.23	1.34 ± 0.27
UniProt Q96RL7|Q96RL7-2|Q96RL7-3|Q96RL7-4	0.982 ± 0.039	0.918 ± 0.098	0.969 ± 0.012	0.916 ± 0.024	0.949 ± 0.022	0.8993 ± 0.0069
CCDC115 (UniProt Q96NT0)	0.994 ± 0.046	1.01 ± 0.043	1.01 ± 0.035	1 ± 0.04	0.968 ± 0.06	0.992 ± 0.041
UTP18 (UniProt Q9Y5J1)	1.05 ± 0.029	1.07 ± 0.048	1.1 ± 0.044	1.23 ± 0.028	1.28 ± 0.062	1.36 ± 0.05
UniProt Q9P2R7|Q9P2R7-2	0.9771 ± 0.0078	0.943 ± 0.027	0.938 ± 0.011	0.977 ± 0.032	0.958 ± 0.012	0.969 ± 0.049
TPX2 (UniProt Q9ULW0)	1.09 ± 0.013	1.2 ± 0.077	1.23 ± 0.066	1.27 ± 0.049	1.32 ± 0.072	1.39 ± 0.049
ZNF48 (UniProt Q96MX3)	1.015 ± 0.0097	1.062 ± 0.0052	1.05 ± 0.033	1.06 ± 0.028	1.06 ± 0.017	1.12 ± 0.059
REXO4 (UniProt Q9GZR2)	1.06 ± 0.047	1.09 ± 0.073	1.1 ± 0.038	1.17 ± 0.036	1.18 ± 0.039	1.21 ± 0.051
DNAJC7 (UniProt Q99615)	1.02 ± 0.012	1.05 ± 0.052	1.01 ± 0.015	1.03 ± 0.016	1.02 ± 0.013	1.04 ± 0.024
DYNLRB1 (UniProt Q9NP97)	0.996 ± 0.011	1.04 ± 0.054	0.977 ± 0.03	1.01 ± 0.018	0.9949 ± 0.0057	1.01 ± 0.02
ACAT2 (UniProt Q9BWD1)	0.987 ± 0.021	0.996 ± 0.038	0.931 ± 0.021	0.967 ± 0.017	0.951 ± 0.021	0.92 ± 0.02
UniProt Q9BQ39|A0A087WVC1	1.22 ± 0.068	1.27 ± 0.062	1.35 ± 0.023	1.43 ± 0.04	1.52 ± 0.097	1.5 ± 0.14
MRPL53 (UniProt Q96EL3)	0.987 ± 0.06	1.01 ± 0.023	0.986 ± 0.061	0.98 ± 0.045	1 ± 0.063	1 ± 0.066
AASS (UniProt Q9UDR5)	0.9781 ± 0.0043	0.935 ± 0.098	0.969 ± 0.035	0.947 ± 0.021	0.979 ± 0.01	0.939 ± 0.027
PPCS (UniProt Q9HAB8)	1.03 ± 0.033	0.981 ± 0.038	1.01 ± 0.028	1.03 ± 0.02	1.03 ± 0.026	1.04 ± 0.021
UCK1 (UniProt Q9HA47)	0.981 ± 0.029	1.01 ± 0.028	1.01 ± 0.011	1.02 ± 0.026	0.9745 ± 0.0089	1.01 ± 0.01
UniProt Q99571|Q99571-2|F6SFZ6	0.986 ± 0.019	0.959 ± 0.019	0.971 ± 0.019	1.014 ± 0.0026	1.012 ± 0.0075	1.01 ± 0.039
